{"source": "PubChem BioAssay AID565", "about": "(University of Pittsburgh Molecular Library Screening Center, 2006)", "note": "In all, about 65,000 compounds went through this assay and about 1,200 (1.8%) were called active. Many of the other results were omitted from the sample, so actives are more common in it than they were. Values without a mark were called inactive. No stated cut-off is given here; in the data, active means inhibition above about 50%; inactive means the rest.", "data": [{"biological_target": "Gag-Pol polyprotein (Human immunodeficiency virus type 1 group M subtype B (isolate HXB2)) (UniProt P04585)", "assay": "blockers of HIV-1 RNase H RNA/DNA cleavage – biochemical, fluorescence, primary screen (AID 565)", "conditions": "RT-RNase H RNA/DNA duplex cleavage, at 10 µM, hits give high values", "values": [{"compound": "Cn1c(CNc2nc(-c3ccccc3)cs2)nnc1SCC(=O)c1ccccc1", "inhibition": "-5.65%"}, {"compound": "CC(Sc1nncs1)C(=O)NCc1ccc2c(c1)OCO2", "note": "(configuration not stated)", "inhibition": "-19.3%"}, {"compound": "CCCc1nnc(NC(=O)CN2C(=O)c3ccccc3S2(=O)=O)s1", "inhibition": "89.7% (active)"}, {"compound": "O=C(Nn1cc(C(=O)N2CCN(c3ccccc3F)CC2)c2ccccc2c1=O)c1cnccn1", "inhibition": "-2.41%"}, {"compound": "CCC(Sc1nncn1C)C(=O)Nc1nnc(-c2ccc(Cl)cc2)s1", "note": "(configuration not stated)", "inhibition": "-2.44%"}, {"compound": "CN(C(=O)CSc1nnnn1-c1ccccc1)C1CCCCC1", "inhibition": "-7.53%"}, {"compound": "CSCCC1NC2(C(=O)Nc3ccc(Cl)cc32)[C@@H]2C(=O)N(C3CCCC3)C(=O)[C@H]12", "note": "(some centres not stated)", "inhibition": "2.23%"}, {"compound": "O=C(O)CCC(=O)N(Cc1cccs1)Cc1cccs1", "inhibition": "4.03%"}, {"compound": "Cc1ccccc1OCC(=O)Nc1ccc(N2CCN(C(=O)C(C)C)CC2)c(Cl)c1", "inhibition": "-29%"}, {"compound": "CC(=O)Oc1cccc(N2C(=O)CC(Nc3ccc(N4CCOCC4)cc3)C2=O)c1", "note": "(configuration not stated)", "inhibition": "2.32%"}, {"compound": "CC(=O)CCS(=O)(=O)c1ccc(C)c(C)c1", "inhibition": "-10.6%"}, {"compound": "Cc1noc(C)c1CSc1nc2cc(S(=O)(=O)N3CCOCC3)ccc2o1", "inhibition": "86.2% (active)"}, {"compound": "COc1ccc(NC(=O)CN2CCN(S(=O)(=O)c3ccc(F)cc3)CC2)cc1Cl", "inhibition": "-9.57%"}, {"compound": "COC(=O)C1=C(C)OC(N)=C(C#N)C1c1cc(OC)ccc1OC", "note": "(configuration not stated)", "inhibition": "-6.95%"}, {"compound": "COCc1cc(C)nc(Nc2cc(C)ccc2C)c1C#N", "inhibition": "-17%"}, {"compound": "Cc1ccc(C(=O)COc2cccc(NC(=O)c3ccco3)c2)cc1", "inhibition": "9.47%"}, {"compound": "COc1ccc(-c2nn3c(-c4ccccc4)nnc3s2)cc1OC", "inhibition": "-38.4%"}, {"compound": "Cc1ccc(-n2c(N)c(C(=O)N3CCOCC3)sc2=S)c(C)c1", "inhibition": "79.7% (active)"}, {"compound": "CCCc1nc2ccccc2c(=O)n1NC(=O)c1c(O)c2ccccc2[nH]c1=O", "inhibition": "-19.6%"}, {"compound": "CCOC(=O)N1CCN(CC(=O)c2c(C)[nH]c3ccccc23)CC1", "inhibition": "-4.83%"}, {"compound": "Cc1ccnc(-n2sc3ccccc3c2=O)n1", "inhibition": "84.5% (active)"}, {"compound": "COc1ccc(N2C(=O)CN=C2Nc2cccc(C)c2C)cc1OC", "inhibition": "93.2% (active)"}, {"compound": "CC(=O)Nc1ccc(-c2nn3c(C)nnc3s2)cc1C", "inhibition": "-4.83%"}, {"compound": "CCOc1ccc2[nH]c(=O)c(CN(CCCO)C(C)=O)cc2c1", "inhibition": "84.7% (active)"}, {"compound": "CC(C)(C)NC(=O)C(c1ccco1)N(Cc1ccc2c(c1)OCO2)C(=O)Cn1nnc2ccccc21", "note": "(configuration not stated)", "inhibition": "9.38%"}, {"compound": "CCOC(=O)N1CCC(NC(=O)c2cnn3ccccc23)CC1", "inhibition": "-4.53%"}, {"compound": "CCN(CC)c1ccc2oc(=O)c(C)nc2c1", "inhibition": "68.2% (active)"}, {"compound": "CC(=O)c1c(N2CCOCC2)nc(=S)n(-c2cc(C)ccc2C)c1C", "inhibition": "-1.2%"}, {"compound": "COc1ccc(CCNC(=O)c2ccc3c(c2)NC(=O)C(N2CCOCC2)S3)cc1OC", "note": "(configuration not stated)", "inhibition": "-10.7%"}, {"compound": "CCOC(=O)c1c(-n2cnnn2)sc(C)c1C", "inhibition": "70.4% (active)"}, {"compound": "Cc1ccc2c(c1)N(CCCC(=O)NCc1cccnc1)C(=O)CO2", "inhibition": "-14.5%"}, {"compound": "CCN1CCc2c(C#N)c(NCc3ccccc3)nc(NCCO)c2C1", "inhibition": "10.1%"}, {"compound": "Cc1ccnc(N2CCCC(C(=O)Nc3cc(F)ccc3C)C2)n1", "note": "(configuration not stated)", "inhibition": "58.3% (active)"}, {"compound": "CCOc1ncccc1C(=O)OCc1cn2cc(Cl)ccc2n1", "inhibition": "-19.9%"}, {"compound": "N#C/C(=C1\\CCCN1)c1nc(-c2ccccc2)cs1", "inhibition": "-34%"}, {"compound": "Cc1ccc2c(c1)sc1ncc(NC(=O)c3ccccc3)c(=O)n12", "inhibition": "68.4% (active)"}, {"compound": "CCCCC(=O)N1CC2(C)CN(C(=O)CCCC)CC(C)(C1)C2=O", "inhibition": "-4.52%"}, {"compound": "O=C(CN1CCN(CC(=O)Nc2ccc3c(c2)OCO3)CC1)Nc1ccc(F)cc1", "inhibition": "-10.3%"}, {"compound": "c1ccc2cc(OCCN3CCCC3)ccc2c1", "inhibition": "-14.7%"}, {"compound": "Cc1nn(-c2ccccc2)c(C)c1C(=O)OCC(=O)NC(=O)NC1CCCCC1", "inhibition": "7.28%"}, {"compound": "C#CCN1C(=O)C(O)(CC(=O)c2cc(OC)ccc2OC)c2ccccc21", "note": "(configuration not stated)", "inhibition": "-25.6%"}, {"compound": "COc1ccc(OCCCC(=O)Nc2nnc(C3CCCO3)s2)cc1", "note": "(configuration not stated)", "inhibition": "8.11%"}, {"compound": "O=C(c1ccccc1)N1CCN(C(=O)N2CCCCC2)CC1", "inhibition": "-10.1%"}, {"compound": "Cn1c(=O)[nH]c(=O)c2c1nc(CN(Cc1ccccc1)Cc1ccccc1)n2CCN1CCOCC1", "inhibition": "-6.59%"}, {"compound": "CN1CCC2(CC1)NC(=O)NC2=O", "inhibition": "-0.41%"}, {"compound": "COC(=O)Cc1nc2ccccc2[nH]1", "inhibition": "-25.6%"}, {"compound": "Cn1nnc(NC(=O)CSc2ncn[nH]2)n1", "inhibition": "-0.52%"}, {"compound": "COc1ccccc1NC(=O)c1ccc(C)s1", "inhibition": "-6.32%"}, {"compound": "CSc1ccc(-c2c(C#N)c(N)nc3c2c(C)nn3-c2ccccc2)cc1", "inhibition": "-4.17%"}, {"compound": "COc1ccc(OCCCON2C(=O)c3ccccc3C2=O)cc1", "inhibition": "-68.1%"}, {"compound": "Cn1c(=O)[nH]c(=O)c2c1nc(N1CCCCCC1)n2CC(=O)c1ccccc1", "inhibition": "1.85%"}, {"compound": "COc1ccc(CCNc2ncnc3nc[nH]c23)cc1OC", "inhibition": "-5.66%"}, {"compound": "CSCCC(Nc1nc2ccccc2s1)C(=O)O", "note": "(configuration not stated)", "inhibition": "-3.78%"}, {"compound": "N#Cc1ccc(COC(=O)Cn2nnc(-c3ccccc3)n2)cc1", "inhibition": "-12.9%"}, {"compound": "CCOC(=O)CSc1nnc(CNC(=O)c2cccs2)n1-c1ccccc1", "inhibition": "-126%"}, {"compound": "N#Cc1c(N)sc2c1CCN(C(=O)OCc1ccccc1)C2", "inhibition": "52% (active)"}, {"compound": "CN(c1ccccc1)c1ccc(/C=c2\\s/c(=C(/C#N)C(=O)C(C)(C)C)n(Cc3ccco3)c2=O)cc1", "inhibition": "71.8% (active)"}, {"compound": "CCOc1cc(/C=N/O)cc(Br)c1OC", "inhibition": "-18.2%"}, {"compound": "O=C(Cn1nnc(-c2ccccc2)n1)NCc1ccc2c(c1)OCO2", "inhibition": "-23.7%"}, {"compound": "CCOC(=O)C1CCN(Cc2coc3ccc(Cl)cc3c2=O)CC1", "inhibition": "2.73%"}, {"compound": "CCOC(=O)c1sc(/N=C/Nc2nc(C)c(C(=O)OCC)s2)nc1C", "inhibition": "66.5% (active)"}, {"compound": "O=C(CC1Nc2ccccc2NC1=O)Nc1ccccc1", "note": "(configuration not stated)", "inhibition": "-4.38%"}, {"compound": "Cc1ccc(Cn2nnnc2CN2CCC(n3nnc4ccccc43)CC2)cc1", "inhibition": "68.7% (active)"}, {"compound": "C=C(C)Cn1c(N2CCN(CC)CC2)nc2c1c(=O)[nH]c(=O)n2C", "inhibition": "10.6%"}, {"compound": "O=C(Nc1nccs1)C1CCCN1S(=O)(=O)c1cccc2cccnc12", "note": "(configuration not stated)", "inhibition": "-30.1%"}, {"compound": "CCc1nc(Nc2ccc3nccnc3c2)c2oc3ccccc3c2n1", "inhibition": "-0.27%"}, {"compound": "Cc1cccc(NC(=O)CSc2nnc(CCCCCNC(=O)OC(C)(C)C)o2)c1C", "inhibition": "-13.1%"}, {"compound": "CCn1c(=N)c(S(=O)(=O)c2ccc(F)cc2)cc2c(=O)n3ccccc3nc21", "inhibition": "2.52%"}, {"compound": "c1coc(-c2nc3nc4ccccc4n3nc2-c2ccco2)c1", "inhibition": "-3.81%"}, {"compound": "CCC1=[N+]([O-])C(C)(/C(C)=N\\O)N(O)C1(C)C", "note": "(configuration not stated)", "inhibition": "50.7% (active)"}, {"compound": "CCN(CC)CCCNC(=O)c1cc(-c2cccc(Cl)c2)on1", "inhibition": "-16%"}, {"compound": "CCC(=O)Nc1sc(C(=O)N2CCCCC2)c(C)c1C#N", "inhibition": "0.57%"}, {"compound": "Nc1scc(-c2ccncc2)c1Cl", "inhibition": "-13.4%"}, {"compound": "Cc1cc(C)c(C#N)c(SCc2ccccc2C(=O)O)n1", "inhibition": "-5.35%"}, {"compound": "CCOC(=O)N1CCN(C(=O)c2cc3c(-c4ccc(Cl)cc4)nn(C)c3s2)CC1", "inhibition": "-13.4%"}, {"compound": "CCc1nnc(NC(=O)CSc2nnc(-c3ccncc3)n2Cc2ccccc2)s1", "inhibition": "-7.97%"}, {"compound": "Brc1ccc(Nc2c3c(nc4ncnn24)CCC3)cc1", "inhibition": "-1.42%"}]}]}
